Measured values reported in PubChem BioAssay (NCATS).
Results filed as inconclusive are left out. The source made the active and inactive calls. Unless noted, the call rests on the fitted dose curve; in most records, active means well fitted activation curve with a large enough effect; inconclusive means small, poorly fitted or top-dose-only effect; inactive means flat fitted curve, though single readings scatter.

assay: Confirmation and Secondary Assay for Modulators of Hemoglobin Beta Chain Splicing at IVS2 654 locus (AID 910); settings: HeLa EGFP-654 splicing reporter, GFP fluorescence, 48 h; series mostly up to 46.1 µM; activation (splicing correction): at the top concentration;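 further: HeLa cells stably carrying EGFP split by mutant beta-globin IVS2-654 intron; per-well total GFP intensity by laser scanning cytometry after 2-day treatment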
Summary of the method: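 Readout: per-well total peak green fluorescence (488 nm ex, 500–520 nm em) from objects 5–250 µm, reflecting correct splicing of an EGFP-654 reporter. Compounds were applied for 2 days at 37 °C to overnight-plated HeLa EGFP-654 cells; controls were DMSO and 500 nM IVS2-654 PNA.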
Further: % of control where 0% means no effect.

Activation (splicing correction), inactive:
COc1c(CC(=O)c2cc3c(cc2O)OC(C)(C)C(O)C3)ccc2c1C=CC(C)(C)O2 (stereo not given) -4.35%, CC1(C)CC[C@]2(C(=O)O)C(O)C[C@@]3(C)C(=CCC4[C@@]5(C)CCC(O)C(C)(C)C5CC[C@@]43C)C2C1 (stereo not given in full) -1.15% [at 38.3 µM], CC(C)c1c(O)ccc2c1CCC1C(C)(C)CCC[C@@]21C (stereo not given in full) -7.5%, C=CC(C1=CC(=O)C(OC)=C(OC)C1=O)c1ccccc1 (stereo not given) -1.59% [at 38.3 µM], CCC1CN2CCc3cc(OC)c(OC)cc3C2CC1CC1NCCc2cc(OC)c(OC)cc21 (stereo not given) -8.31%, C#CCCCCCCCCCCCC(O)CC(O)COC(C)=O (stereo not given) -7.54%, CCCCCC(=O)O[C@@]1(C(C)=O)CCC2C3CCC4=CC(=O)CC[C@@]4(C)C3CC[C@]21C (stereo not given in full) -6.91%, CNC1CCC(c2ccc(Cl)c(Cl)c2)c2ccccc21 (stereo not given) -7.58%

outcome, inactive:
COc1cc(C2c3cc4c(cc3C(O)[C@H]3COC(=O)C23)OCO4)cc(OC)c1OC (stereo not given in full)

assay: qHTS Assay for Identification of Small Molecule Agonists for Hypoxia Response Element Signaling Pathway (AID 914; active means well fitted activation curve with a large enough effect in the signal ratio, with a control signal flat, not every such curve was filed as active; the % refers to the signal ratio); settings: ME-180 (cervical carcinoma) HRE-bla reporter, beta-lactamase ratio, CoCl2, 17 h; stronger effect = higher value
Summary of the method: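 Read-out: CCF4 FRET ratio of 460nm to 530nm emission (excitation 405nm) after 2.5 hours at room temperature, taken from HRE-bla ME-180 cells that had been exposed to compound and EC50 CoCl2 for 17 hours.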

activation, inactive:
C=CC[C@@H]1C=C[C@@H](O/N=C\C[C@@H]2C=C[C@H](OC(C)=O)[C@H](COC(C)=O)O2)[C@@H](CO)O1 4.01%, C/C(CCC(=O)OC[C@@H]1O[C@H](C#Cc2ccccc2)C=C[C@@H]1Oc1ccc(C)cc1)=N/OC[C@@H](C)[C@H](OCc1ccccc1)C(C)C 14.9%, CCc1cc2c(nc1CC)CCN(CC/C(C)=N/OC[C@@H](O)[C@@H]1O[C@@H]3OC(C)(C)O[C@@H]3[C@H]1O)C2 -8.78%

assay: Confirmation and Secondary Assay for Modulators of Hemoglobin Beta Chain Splicing at IVS2 705 locus (AID 930); settings: HeLa EGFP-705 splicing reporter, GFP fluorescence, 48 h; series mostly up to 46.1 µM; activation: at the top concentration;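 further: HeLa cells stably expressing the EGFP-705 splicing reporter; GFP fluorescence per well restored by corrected splicing of the IVS2-705 intron in EGFP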
Summary of the method: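 HeLa EGFP-705 reporter; 500 cells/well, o/n 37C 5% CO2; cpd 2 d; 488 ex/500-520 em laser scan; total peak GFP intensity/well. Ref: 500 nM […] antisense PNA.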

activation, inactive:
CC1(C)CC[C@]2(C(=O)O)C(O)C[C@@]3(C)C(=CCC4[C@@]5(C)CCC(O)C(C)(C)C5CC[C@@]43C)C2C1 (stereo not given in full) -0.0143% [at 38.3 µM], CC(C)c1c(O)ccc2c1CCC1C(C)(C)CCC[C@@]21C (stereo not given in full) 1.43%, CCC1CN2CCc3cc(OC)c(OC)cc3C2CC1CC1NCCc2cc(OC)c(OC)cc21 (stereo not given) 4.26%
